Inconclusive results are not listed. Entries that show only a call come without a potency. Values without a mark were called inactive. Active and inactive are the calls of the source. Unless noted, calls follow the shape of the dose curve; as a rule, active = well fitted curve in the direction sought with a large enough effect in the repeat runs; inconclusive = weak or mixed curves; inactive = no such curve, though single readings can be large; an effect the other way counts as inactive or inconclusive.

Drawing on PubChem BioAssay (Tox21), this text covers Potency, activity change, negative = inhibition and outcome for 38 compounds.

Sequence of Estrogen receptor (Homo sapiens) (P03372 whole entry, looked up): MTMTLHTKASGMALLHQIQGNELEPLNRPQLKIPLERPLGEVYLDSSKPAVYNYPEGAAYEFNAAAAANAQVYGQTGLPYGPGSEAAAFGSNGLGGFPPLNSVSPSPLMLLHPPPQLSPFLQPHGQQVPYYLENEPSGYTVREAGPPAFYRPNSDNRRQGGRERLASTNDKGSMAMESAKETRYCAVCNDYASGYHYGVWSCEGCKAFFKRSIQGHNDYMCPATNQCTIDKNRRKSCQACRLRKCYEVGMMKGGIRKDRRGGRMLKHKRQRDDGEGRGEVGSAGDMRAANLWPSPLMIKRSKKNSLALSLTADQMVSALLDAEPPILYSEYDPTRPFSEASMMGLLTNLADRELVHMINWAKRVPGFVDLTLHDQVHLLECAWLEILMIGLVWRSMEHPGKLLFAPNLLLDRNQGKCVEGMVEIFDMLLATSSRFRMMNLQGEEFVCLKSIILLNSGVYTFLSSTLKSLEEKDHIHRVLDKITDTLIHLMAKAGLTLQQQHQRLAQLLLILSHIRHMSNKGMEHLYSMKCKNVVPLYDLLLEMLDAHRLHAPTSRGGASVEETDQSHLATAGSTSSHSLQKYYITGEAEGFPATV
Sequence of Androgen receptor (Homo sapiens) (P10275 whole entry, looked up): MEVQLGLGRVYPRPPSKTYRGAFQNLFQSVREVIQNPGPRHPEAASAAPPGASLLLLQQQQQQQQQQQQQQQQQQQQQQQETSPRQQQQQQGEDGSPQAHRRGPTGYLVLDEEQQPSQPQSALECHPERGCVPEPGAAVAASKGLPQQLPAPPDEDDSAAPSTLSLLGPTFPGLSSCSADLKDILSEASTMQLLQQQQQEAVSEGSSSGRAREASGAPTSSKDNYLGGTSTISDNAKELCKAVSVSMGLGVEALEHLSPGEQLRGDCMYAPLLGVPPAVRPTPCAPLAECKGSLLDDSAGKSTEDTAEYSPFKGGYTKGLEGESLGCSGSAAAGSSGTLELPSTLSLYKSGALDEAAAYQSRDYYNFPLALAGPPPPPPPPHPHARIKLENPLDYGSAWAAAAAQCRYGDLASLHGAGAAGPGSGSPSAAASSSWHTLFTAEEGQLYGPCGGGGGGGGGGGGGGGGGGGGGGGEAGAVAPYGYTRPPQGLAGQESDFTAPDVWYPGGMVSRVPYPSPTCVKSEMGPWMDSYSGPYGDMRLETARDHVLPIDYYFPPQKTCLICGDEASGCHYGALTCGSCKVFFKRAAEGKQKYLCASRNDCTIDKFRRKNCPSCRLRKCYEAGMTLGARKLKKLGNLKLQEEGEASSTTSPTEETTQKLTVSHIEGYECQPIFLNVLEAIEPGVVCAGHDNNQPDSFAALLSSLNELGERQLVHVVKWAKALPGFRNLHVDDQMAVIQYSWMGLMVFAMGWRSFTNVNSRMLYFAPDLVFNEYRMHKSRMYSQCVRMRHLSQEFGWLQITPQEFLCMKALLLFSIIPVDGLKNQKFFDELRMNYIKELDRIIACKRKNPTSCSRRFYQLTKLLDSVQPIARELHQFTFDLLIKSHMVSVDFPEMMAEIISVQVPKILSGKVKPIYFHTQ

In one test the target is Androgen receptor (Homo sapiens) (UniProt P10275). The test can be described thus: qHTS assay to identify small molecule antagonists of the androgen receptor (AR) signaling pathway using the MDA cell line in the presence of 0.5 nM R1881 (AID 1259243). Also: nearly all actives have a fitted effect of over 50% in size. Also: potency is read from the fitted curve at half-maximal effect. Conditions: MDA-kb2 MMTV-luciferase, R1881 0.5 nM, 16 h; series mostly up to 42.5 µM. The gist of the method:
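Antagonist mode quantitative HTS in MDA-kb2 MMTV-luciferase cells, agonist R1881 at 0.5 nM final, 16 hr exposure at 37C and 0% CO2, luminescent detection.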
(Quantitative high-throughput screening tests each substance at several concentrations.)
As for `CC(C)c1ccccc1`, the Potency entry is “inactive”.
With `CC(C)CCCCCCc1ccc(OCCOCCO)cc1`, the Potency entry was “inactive”.
Same read-out and setting: the same measure for `Cc1ccsc1C(=CCCN1CCC[C@@H](C(=O)O)C1)c1sccc1C`: “inactive”; for `Cc1ncc(CO)c(CN)c1O`: “inactive”.
On to `Cn1cnc2c(F)c(Nc3ccc(Br)cc3Cl)c(C(=O)NOCCO)cc21`, for which the Potency is 5.96 µM (active).
Turning to `C[C@@H]1CN(c2c(F)c(F)c3c(=O)c(C(=O)O)cn(C4CC4)c3c2F)C[C@H](C)N1`, the Potency result was “inactive”.
Consider `CC(C)(C)c1cccc(O)c1`, for which the Potency entry is “inactive”.
Take `C[C@@H](N)C(=O)O`: the Potency result was “inactive”.
Still for that read-out and setting: then `Cc1c(C(=O)NCCO)[n+](=O)c2ccccc2n1[O-]`, with “inactive”; and `CC(=O)OC(C)OC(C)=O`, with “inactive”; and `CN(C)Cc1ccccc1`, with “inactive”.
On to `Cc1cc(S(=O)(=O)O)c(N)cc1Cl`, for which the Potency entry was “inactive”.
Consider `CC1=C2[C@H](/C=C(\C)C(=O)O)CC[C@@H](C)[C@H]2CC1`, for which the Potency was 31.8 µM (active).
As to `Nc1cccc(S(=O)(=O)O)c1`, the Potency entry is “inactive”.
On to `N#CSCC(=O)O`, for which the Potency entry is “inactive”.
Turning to `CC(=O)O[C@H]1CC[C@@]2(C)C(=CC[C@@H]3[C@@H]2CC[C@]2(C)C(C(C)=O)=CC[C@@H]32)C1`, the Potency is 11.9 µM (active).
Still for that read-out and setting: the same measure for `CCCC(CCC)(C(=O)OCC)C(=O)OCC`: “inactive”.
The same measure, in the same setting: then `CC(Oc1c(Cl)cccc1Cl)C1=NCCN1` (stereo not drawn), with “inactive”; and `CC1=C(CC(=O)O)c2cc(F)ccc2/C1=C\c1ccc(S(C)(=O)=O)cc1`, with “inactive”.
Same read-out and setting: the same measure for `OCCN(CCO)c1ccccc1`: “inactive”; for `COC(C)CCO` (stereo not drawn): “inactive”.
`COC(=O)C(C)O` (stereo not drawn): the Potency result was “inactive”.
For the compound `O=Cc1ccc(O)c(O)c1O`, the Potency entry is “inactive”.
Same read-out and setting: then `CN1CCN(N)CC1`, with “inactive”; and `CN1CCN(C2=Nc3cc(F)ccc3Cc3ccccc32)CC1`, with 16.8 µM (active).
Same read-out and setting: the same measure for `CC1(O)CSC(C)(O)CS1` (stereo not drawn): “inactive”.

The next test concerns the target Estrogen receptor (Homo sapiens) (UniProt P03372). The test can be described thus: qHTS assay to identify small molecule antagonists of the estrogen receptor alpha (ER-alpha) signaling pathway using the BG1 cell line in the presence of 0.1 nM 17-beta-estradiol (AID 1259244). Also: nearly all actives have a fitted effect of over 50% in size. Also: potency is read from the fitted curve at half-maximal effect. Conditions: VM7Luc4E2 (BG1) ERE-luciferase, antagonist mode, 0.1 nM E2, 22 h; series mostly up to 92.4 µM. The method in brief: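 Reporter is a stably transfected luciferase under four estrogen responsive elements in VM7Luc4E2 cells expressing native full-length ER-alpha; inhibition of 0.1 nM (final) 17beta-estradiol-driven signal over 22 h is read by luminescence.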
With `CC(C)c1ccccc1`, the Potency result was “inactive”.
The same measure, in the same setting: the same measure for `CC(C)CCCCCCc1ccc(OCCOCCO)cc1`: “inactive”; for `Cc1ccsc1C(=CCCN1CCC[C@@H](C(=O)O)C1)c1sccc1C`: “inactive”.
In the case of `Cc1ncc(CO)c(CN)c1O`, the Potency result was “inactive”.
Still for that read-out and setting: the same measure for `CC(CNC1CCCCC1)OC(=O)c1ccccc1` (stereo not drawn): “inactive”; for `COc1ccc(S(=O)(=O)Nc2nnc(CC(C)C)s2)cc1`: “inactive”.
For `CO[C@@]1(NC(=O)CSCC#N)C(=O)N2C(C(=O)O)=C(CSc3nnnn3C)CS[C@@H]21`, the Potency result was “inactive”.
As to `C[C@@H]1CN(c2c(F)c(F)c3c(=O)c(C(=O)O)cn(C4CC4)c3c2F)C[C@H](C)N1`, the activity change, negative = inhibition was 0.469% [at 19 µM].
For `CC(=O)N(CC(O)CN(C(C)=O)c1c(I)c(C(=O)NCC(O)CO)c(I)c(C(=O)NCC(O)CO)c1I)c1c(I)c(C(=O)NCC(O)CO)c(I)c(C(=O)NCC(O)CO)c1I` (stereo not drawn), the Potency result is “inactive”.
Consider `CC(C)(C)c1cccc(O)c1`, for which the Potency entry is “inactive”.
Still for that read-out and setting: the same measure for `CCC(=O)O[C@]1(C(=O)SCF)[C@H](C)C[C@H]2[C@@H]3C[C@H](F)C4=CC(=O)C=C[C@]4(C)[C@@]3(F)[C@@H](O)C[C@@]21C`: “inactive”.
Same read-out and setting: the same measure for `C=Cc1ccccc1`: “inactive”.
Regarding `CCCNC(C)C(=O)Nc1c(C)csc1C(=O)OC` (stereo not drawn), the Potency entry is “inactive”.
As to `CCN(CC)CCNC(=O)COc1ccc(Cl)cc1`, the Potency entry was “inactive”.
As for `O=c1oc2c(O)c(O)cc3c(=O)oc4c(O)c(O)cc1c4c23`, the activity change, negative = inhibition was 1.12% [at 19 µM].
Take `Cc1cc(S(=O)(=O)O)c(N)cc1Cl`: the Potency entry is “inactive”.
In the case of `O=c1[nH]c(=O)n([C@H]2C[C@H](O)[C@@H](CO)O2)cc1C(F)(F)F`, the Potency entry is “inactive”.
With `CC1=C2[C@H](/C=C(\C)C(=O)O)CC[C@@H](C)[C@H]2CC1`, the Potency is 63.4 µM (active).
Same read-out and setting: then `Nc1cccc(S(=O)(=O)O)c1`, with “inactive”; and `FC(F)(F)C(F)(F)C(F)(F)C(F)(F)C(F)(F)C(F)(F)C(F)(F)C(F)(F)Br`, with “inactive”; and `CC(=O)O[C@H]1CC[C@@]2(C)C(=CC[C@@H]3[C@@H]2CC[C@]2(C)C(C(C)=O)=CC[C@@H]32)C1`, with “inactive”.
On to `CC1=C(CC(=O)O)c2cc(F)ccc2/C1=C\c1ccc(S(C)(=O)=O)cc1`, for which the Potency entry was “inactive”.
For the compound `OCCN(CCO)c1ccccc1`, the Potency result was “inactive”.
With `CCN(CC)CC1CCCCN1CC(=O)N1c2ccccc2C(=O)Nc2cccnc21` (stereo not drawn), the Potency result was “inactive”.
Same read-out and setting: the same measure for `CN1CCN(N)CC1`: “inactive”; for `CN1CCN(C2=Nc3cc(F)ccc3Cc3ccccc32)CC1`: “inactive”; for `CC1(O)CSC(C)(O)CS1` (stereo not drawn): “inactive”.

System in the next test: not listed separately
In words: qHTS assay to identify small molecule phospholipidosis (PLD) inducers (AID 1259344; active = well fitted curve in the direction sought with a large enough effect; an effect the other way counts as inactive or inconclusive). Conditions: HepG2 phospholipidosis, LipidTOX Red imaging, 24 h; series mostly up to 38.3 µM. The gist of the method: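 Phospholipid accumulation was scored by imaging: fixed, Hoechst-counterstained HepG2 cells stained with LipidTOX Red after 24 h compound exposure at 37 C. Read-outs were pit count and pit intensity per well or per cell, with amiodarone and DMSO controls.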
Turning to `Cc1ccsc1C(=CCCN1CCC[C@@H](C(=O)O)C1)c1sccc1C`, the outcome was inactive.
For `Cc1ncc(CO)c(CN)c1O`, the result was inactive.
Regarding `CC(CNC1CCCCC1)OC(=O)c1ccccc1` (stereo not drawn), the compound was called inactive.
On to `COc1ccc(S(=O)(=O)Nc2nnc(CC(C)C)s2)cc1`, for which the outcome was inactive.
For the compound `Cn1cnc2c(F)c(Nc3ccc(Br)cc3Cl)c(C(=O)NOCCO)cc21`, the compound was called inactive.
Still for that read-out and setting: then `CO[C@@]1(NC(=O)CSCC#N)C(=O)N2C(C(=O)O)=C(CSc3nnnn3C)CS[C@@H]21`, with “inactive”; and `C[C@@H]1CN(c2c(F)c(F)c3c(=O)c(C(=O)O)cn(C4CC4)c3c2F)C[C@H](C)N1`, with “inactive”.
As to `CC(=O)N(CC(O)CN(C(C)=O)c1c(I)c(C(=O)NCC(O)CO)c(I)c(C(=O)NCC(O)CO)c1I)c1c(I)c(C(=O)NCC(O)CO)c(I)c(C(=O)NCC(O)CO)c1I` (stereo not drawn), the call was inactive.
On to `C[C@@H](N)C(=O)O`, for which the call was inactive.
On to `CCC(=O)O[C@]1(C(=O)SCF)[C@H](C)C[C@H]2[C@@H]3C[C@H](F)C4=CC(=O)C=C[C@]4(C)[C@@]3(F)[C@@H](O)C[C@@]21C`, for which the compound was classed as inactive.
As to `Cc1c(C(=O)NCCO)[n+](=O)c2ccccc2n1[O-]`, the outcome was inactive.
Regarding `C=Cc1ccccc1`, the call was inactive.
Still for that read-out and setting: the same measure for `CCCNC(C)C(=O)Nc1c(C)csc1C(=O)OC` (stereo not drawn): “inactive”; for `CCN(CC)CCNC(=O)COc1ccc(Cl)cc1`: “inactive”; for `CN(C)Cc1ccccc1`: “inactive”.
With `O=c1oc2c(O)c(O)cc3c(=O)oc4c(O)c(O)cc1c4c23`, the compound was classed as inactive.
As to `O=c1[nH]c(=O)n([C@H]2C[C@H](O)[C@@H](CO)O2)cc1C(F)(F)F`, the call was inactive.
As to `FC(F)(F)C(F)(F)C(F)(F)C(F)(F)C(F)(F)C(F)(F)C(F)(F)C(F)(F)Br`, the result was inactive.
The same measure, in the same setting: the same measure for `CC1=C(CC(=O)O)c2cc(F)ccc2/C1=C\c1ccc(S(C)(=O)=O)cc1`: “inactive”; for `CCN(CC)CC1CCCCN1CC(=O)N1c2ccccc2C(=O)Nc2cccnc21` (stereo not drawn): “inactive”.
